Hits are enriched below; roughly 19% of the tested compounds scored in any of these assays.
IL1B secr inh: inhibitors of inflammasome signaling (IL-1 beta secretion) | THP-1 LPS/ATP IL-1B secretion, AlphaLISA, 16 h; active compounds read low | activity change, % at 57.5 µM | 4.7% of 360,000 active; in the data active = activity change below about -50%; inconclusive = mostly about -30% to -49%
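THP-1 cells pretreated 1 hr with compounds (up to 57.5 uM final), then stimulated with LPS (250 ng/mL final) plus ATP (1.25 mM final); secreted IL-1B measured by AlphaLISA after 16 hr, decreased signal indicating inhibition.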
TDP1 cell noCPT: qHTS for Inhibitors of human tyrosyl-DNA phosphodiesterase 1 (TDP1): qHTS in cells in absence of CPT; DT40 Tdp1-/- hTDP1 cells, no CPT, ATP luminescence, 48 h; Potency, µM (highest dose often 46.2 µM), most hits filed as inhibitors; 15% of 420,000 active; AID 686978, 2013; note: nearly all actives have a fitted effect of over 55% in size
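Compound effects on proliferation are scored in DT40 Tdp1-/-;hTDP1 cells in the absence of CPT. ATP levels (CellTiter-Glo luminescence) are recorded after a ≥48 hr, 37 °C incubation.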
HepG2 viability: kills HepG2 cells in TGF-b inhibitor counter-screen; HepG2 CAGA-GFP viability, ATP luminescence, 18 h; Potency, µM (highest dose often 46.1 µM), most hits filed as cytotoxic; 0.76% of 410,000 active; AID 588856
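CellTiter-Glo luminescence gave cytotoxicity after 18 hours at 37 degrees C. The cells were HepG2 CAGA-GFP in 1% FBS DMEM, stimulated with 500 pg/mL TGF-beta after compound addition. %Activity was normalised to no-cell wells (complete cell-killing) and DMSO (no toxicity), and curves were fitted and classified.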
TGFb SMAD3 inh: TGF-b pathway inhibition | 1.2% of 410,000 active | Potency, µM (titrated, usually from 46.1 µM), hits mostly inhibitors | AID 588855 | HepG2 CAGA-GFP TGF-b/SMAD3 reporter, GFP fluorescence, 18 h; TGF-beta stimulated, 500 pg/mL final; note: nearly all actives have a fitted effect of over 65% in size
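Smad-responsive CAGA-GFP expression was quantified in HEPG2 cells exposed to compounds and 500 pg/mL final TGF-beta for 18 h at 37 degrees C; unstimulated wells defined full inhibition.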
ASM inhibitor: inhibitors of human secretory acid sphingomyelinase; AID 504937; Potency, µM (highest dose often 57.5 µM), usual class: inhibitors; placental ASM, HMU-PC fluorogenic substrate, 60 min; P17405; 0.006% of 340,000 active
Target sequence (P17405 47-631 limits assumed): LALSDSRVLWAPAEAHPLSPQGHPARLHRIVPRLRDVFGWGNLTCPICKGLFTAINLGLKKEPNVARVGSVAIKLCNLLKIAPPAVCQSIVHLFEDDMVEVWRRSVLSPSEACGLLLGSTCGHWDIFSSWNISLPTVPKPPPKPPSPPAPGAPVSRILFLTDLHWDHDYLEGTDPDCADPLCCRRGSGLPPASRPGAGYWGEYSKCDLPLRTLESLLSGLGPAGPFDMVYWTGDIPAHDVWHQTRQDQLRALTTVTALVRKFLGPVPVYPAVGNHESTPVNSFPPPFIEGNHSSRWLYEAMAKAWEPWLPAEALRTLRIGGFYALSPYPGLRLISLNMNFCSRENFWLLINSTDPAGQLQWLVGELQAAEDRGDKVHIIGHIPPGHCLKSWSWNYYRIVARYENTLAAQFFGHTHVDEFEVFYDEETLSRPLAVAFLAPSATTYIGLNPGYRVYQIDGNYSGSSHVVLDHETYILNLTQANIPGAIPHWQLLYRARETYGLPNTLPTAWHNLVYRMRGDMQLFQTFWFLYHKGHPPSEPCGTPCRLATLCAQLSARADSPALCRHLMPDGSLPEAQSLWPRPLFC
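Human placenta-derived ASM preincubated with compound 10 min at room temperature, then reacted with 9 uM (final) fluorogenic HMU-PC substrate for 60 min at 37 C. Stop solution raises pH to 10; fluorescence read at Ex 386/Em 447 nm.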
TDP1 cell CPT: DT40-hTDP1 cell growth loss with CPT; 12% of 420,000 active; Potency, µM (doses to about 46.2 µM), most hits filed as inhibitors; chicken DT40 Tdp1-/-;hTDP1 cells + 20 nM CPT, ATP luminescence, 48 h; note: nearly all actives have a fitted effect of over 55% in size
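Chicken DT40 Tdp1-/- cells stably complemented with human TDP1 were seeded at 400 cells/well in medium containing 20 nM camptothecin, exposed to pin-transferred compounds, and grown at 37 °C for at least 48 hr. Viability was read as ATP luminescence.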
Hits are given with their value; 0 = inactive; ? = inconclusive; - = no result given; ! = not confirmed by another sample; [ ] = dose if it differs, or a comment. Unless noted, calls come from the whole dose curve; as a rule, active = well fitted curve in the direction sought with a large enough effect; inconclusive = small, poorly fitted or top-dose-only effect, or another doubt; inactive = no such curve, though single readings can be large; an effect the other way counts as inactive or inconclusive.

SMILES	IL1B secr inh	TDP1 cell noCPT	HepG2 viability	TGFb SMAD3 inh	ASM inhibitor	TDP1 cell CPT
Cc1ccc(N2CCN(C(=O)c3ccc(Nc4nc5ccccc5n5nnnc45)cc3)CC2)c(C)c1	-	0	0	0	-	0
CCc1ccc(S(=O)(=O)c2cn(CC)c3cc(N4CCCCC4)c(F)cc3c2=O)cc1	-	?	0	0	-	?
N#Cc1c(-c2ccc(Cl)cc2)c(-c2ccc(Cl)cc2)nn(CCOC(=O)CCC(=O)O)c1=O	0	?	0	?	0	10.3µM
COc1ccc(NC(=O)N2CCC3(CC2)CCN(C(=O)c2csnn2)CC3)cc1	-	0	-	-	-	0
COc1cc(OC)c(/C=N/NC(=O)c2ccc(NC(C)=O)cc2)cc1Br	0	0	0	0	0	0
COc1ccc(-c2ccc(NS(=O)(=O)c3ccc(NC(C)=O)cc3)cc2)nn1	-	?	0	0	-	?
O=C(COCc1ccccc1)N[C@@H]1c2ccccc2CC[C@@H]1OCc1ccccc1	-51	?	0	?	0	?
COc1ccc2[nH]c(=O)c(CN(C3CCCCC3)C(c3nnnn3Cc3ccco3)C(C)C)cc2c1 (stereo unspecified)	-93.2	?	0	?	0	11.6µM
CCc1ccc(Cn2c(CNS(=O)(=O)c3ccc(Cl)s3)nc3cccnc32)cc1	-	16µM	0	?	-	16µM
Cc1ccc(C(=O)CCC(=O)N2CCN(C/C=C/c3ccccc3)CC2)cc1	0	20.6µM	0	0	-	?
CC(=O)NC1C(OC2OC(CC(O)C3OC([N+]4=CCC(=O)NC4=O)C(O)C3O)C(O)C(O)C2NC(=O)/C=C/CCCCCCCCC(C)C)OC(CO)C(O)C1O (stereo unspecified)	-	0.09µM	-	-	-	0.11µM
Cc1ccc(NC(=O)c2cc(-c3ccco3)on2)cc1	0	?	0	0	0	15µM
COCCCNC(=O)c1c(N)n(/N=C/c2ccccn2)c2nc3ccccc3nc12	?	10.3µM	0	0	0	10.3µM
CCC(CC)C(=O)Nc1cccc(C(=O)Nc2nnc(C)s2)c1	0	?	0	0	0	0
COc1cc(=O)n2c(c1C(=O)N(C)Cc1nccs1)CCN(Cc1c(F)ccc(F)c1F)CC2	-	0	-	-	-	0
CCN(CCCNC(=O)CSc1cc(=O)n(C)c2cc(Cl)ccc12)c1ccccc1	-	?	0	?	-	?
O=S(=O)(c1ccccc1)c1ccc(NCc2ccco2)cc1	0	?	0	0	0	?
COc1ccc(Br)c2c1-c1nc(NC(=O)c3cccc(C)c3)sc1C2	-	23µM	0	?	-	?
CCSc1nc(-c2ccccc2)cc(=O)[nH]1	0	0	0	0	0	0
O=C(CSc1ccc(-c2ccncc2)nn1)c1ccc(Cl)cc1	0	0	0	0	0	0
CCOc1ccc(Nc2c(S(=O)(=O)c3ccc(C)cc3)cnc3cc(OC)c(OC)cc23)cc1	-	12µM	0	0	-	?
COc1ccc(OC)c(NC(=O)c2cc(-c3ccc(F)cc3OC(C)C)n[nH]2)c1	0	20.6µM	0	0	-	16.4µM
Cc1nn(CCCC(=O)NCc2ccccc2)c(=O)c2c1sc1ccccc12	-	0	0	-	-	?
CC(=O)Nc1nc2ccc(Br)cc2s1	0	?	0	0	0	13µM
O=C(CS(=O)(=O)c1cn(Cc2ccccc2Cl)c2ccccc12)N1CCOCC1	0	0	0	0	0	0
SMILES	IL1B secr inh	TDP1 cell noCPT	HepG2 viability	TGFb SMAD3 inh	ASM inhibitor	TDP1 cell CPT
O=C(NCc1ccc(Cl)cc1)c1cnc(N2CCCCC2)c2ccccc12	-	?	0	?	-	?
CCC1CN(CCNC(=O)c2scc3c2OCCO3)Cc2cc(OC)ccc2O1 (stereo unspecified)	-	?	-	-	-	0[9.04 µM]
COC(=O)C1=C(C)N(CCCC(=O)O)C(=O)NC1c1cccc2ccccc12 (stereo unspecified)	0	0	0	0	0	0
COc1ccccc1OCCCn1cc(C#N)c2ccccc21	0	?	0	0	0	0
CCOc1ccc(CNC(=O)c2cccn2-c2nnc(N3CCCCC3)s2)cc1OC	-	16.4µM	0	0	-	25.9µM
C=Cc1ccc(Cn2c(C)c(CNCCc3ccccc3C)c(C(=O)O)c2C)cc1	-	?	0	0	-	?
COC(=O)[C@H]1[C@H]2C[C@@H]3c4[nH]c5cc(OC)ccc5c4CCN3C[C@H]2C[C@@H](OC(=O)c2cc(OC)c(OC)c(OC)c2)[C@@H]1OC	0	?	0	0	0	16µM!
